About 8,600 (12%) of roughly 69,000 compounds showed an effect of 50% or more. Shown is part of a subset that was picked to be rich in strong results.
System: Plasmodium berghei
Assay: Screen against P. berghei liver stage (PbLuc), transformed with Luciferase, at 10uM
Type: functional, HepG2
Settings: tested at 10 uM

SMILES | INHIBITION
COc1ccc2c(c1)CC(NCc1cccc(OCC(N)=O)c1)CC2 (stereo unspecified) | 43.4%
CCCN1CCc2nc(SCc3ccccc3)[nH]c(=O)c2C1 | 17.7%
CN(CCc1ccccn1)C(=O)C(c1cccnc1)N1CCOCC1 (stereo unspecified) | -29.2%
NC(=O)c1ccc(C(=O)N2CCCC(n3ccnc3)C2)s1 (stereo unspecified) | 23.4%
CCOC(=O)C1CCN(c2nccc(-n3nc(C)cc3C)n2)CC1 | -79.8%
CC(C)NC(=O)O[C@H]1COCCN(c2nc3ccccc3s2)C1 | -1.12%
CN1CC(=O)N(c2ccsc2)CC12CCN(Cc1cnn(C)c1)C2 (stereo unspecified) | -13%
CN(CC1CCOC1)c1ccc(Br)cn1 (stereo unspecified) | 44.2%
Cc1nc(C2CN(Cc3scnc3C)CCO2)cc(N(C)C)n1 (stereo unspecified) | 68.9%
Cc1noc(C)c1CN1CCn2nc(CCC(=O)N3CCCC3)cc2C1 | 19.3%
Cn1cccc1C(=O)N1CCn2nnc(COc3cccnc3)c2C1 | -6.21%
Cc1noc(C)c1CN1CC2(CCCCN2c2cncnc2)CC1=O (stereo unspecified) | 65.9%
CCCN1CCN(Cc2cccc(OC)c2)[C@H]2CS(=O)(=O)C[C@H]21 | 53.2%
CC1COCCN1C(=O)COc1ccc(Oc2ccccn2)cc1 (stereo unspecified) | 8.99%
CN1CC(=O)N(c2cccc(F)c2)CC12CCN(Cc1cnn(C)c1)C2 (stereo unspecified) | 18.2%
COc1ccccc1OCCCn1c(C)c(C)oc1=O | -10.2%
CC1CCCCN1C(=O)c1n[nH]c(=O)c2ccccc12 (stereo unspecified) | 60.2%
OC[C@@H]1CCCN1c1ccc(-c2nc(COc3ccccc3)no2)cn1 | 25.8%
c1cnnc(N2CCCC(NCc3cn4ccccc4n3)C2)c1 (stereo unspecified) | 27.9%
Cc1cnc(CC2COCCN(C(=O)c3cncs3)C2)cn1 (stereo unspecified) | 21.5%
O=C(c1cnccn1)N1CCOC2(CCN(Cc3ccsc3)CC2)C1 | 13.7%
Cc1cc(NC2CCc3ncnn3C2)n2nc(C(F)(F)F)nc2n1 (stereo unspecified) | 26.9%

SMILES | INHIBITION
c1ccc2oc(CN3CCOC(Cn4cccn4)C3)nc2c1 (stereo unspecified) | -51.5%
Fc1cccc(CNc2cncc(-n3cccn3)n2)c1 | 50.1%
Cc1occc1C(=O)N1CCc2c(CNS(C)(=O)=O)cncc2C1 | 6.55%
COCc1nc(C(=O)N2CCCC(n3cccn3)C2)cs1 (stereo unspecified) | 17.8%
CC(C)n1ccnc1C1CCCN(c2cc(C(=O)NC3CC3)ccn2)C1 (stereo unspecified) | 31.2%
COc1ccc(C)cc1C(=O)N1C[C@@H](CN(C)CCO)[C@@H](CO)C1 | 56.9%
COCC(=O)NCc1cc(=O)n2c(n1)CN(Cc1ccco1)CCC2 | 47.5%
Cc1nn(CN(CC(C)C)C2CC2)c(=O)c2noc(C)c12 | -199%
COCC1c2c(cnn2C)CCN1Cc1ccco1 (stereo unspecified) | 35.8%
Cc1csc2ncc(-c3ccnc(N4CCCN(C)CC4)n3)c(=O)n12 | 26.3%
O=C(NCC1CCOCC1)c1cc(-c2cccnc2)c2cnccc2n1 | -4.87%
O=C(CC1CC1)N1CCn2cc(Cn3cccn3)nc2C1 | 42.7%
Cc1nccc(CNC(=O)Nc2cc(C(F)(F)F)c[nH]c2=O)n1 | 8.38%
CC(C)NC1CC2(CCNCC2)c2cc(F)ccc21 (stereo unspecified) | -33.1%
Fc1ccc(CN[C@@H]2COC[C@H]2c2ccc(F)cc2)cc1 | -27.1%
CCc1nc(N)nc(N2CCCC3(CCOCC3)C2)c1C | 50%
COc1cccc(-c2noc(C3CCN(CC(N)=O)C3)n2)c1 (stereo unspecified) | 41.2%
COc1ccc(CNCc2ccnc(N3CCOCC3)c2)cc1OC | 27.1%
CCCC(=O)N1CCC2(CC1)CN(Cc1cccc(C)n1)C(=O)CO2 | 25.3%
C[C@H]1CCCCN1CCCNc1nccc(-c2c[nH][nH]c2=O)n1 | 23.4%
Cc1ccc(O)c(CNc2cccc(OCCF)c2)n1 | 9.91%
O=C(CCN1CCCCO1)NCc1cn2c(n1)SCC2 | 78.4%

SMILES | INHIBITION
CCCn1ncc(C(=O)NC2CCN(C3CCOCC3)CC2)c1C | 59.3%
COCCNC(=O)C1(c2ccc(C)c(OC)c2)CCCC1 | 21.5%
Cc1noc(C2CCCN(C(=O)c3cncc(Br)c3)C2)n1 (stereo unspecified) | -27.8%
COCC1CN(S(C)(=O)=O)Cc2ncn(CC3CC3)c21 (stereo unspecified) | -3.1%
CN1CCOCC12CCN(c1nncs1)CC2 | -7.24%
CCC(=O)N1CCC(Cc2ccccc2-c2ccncc2)(C(=O)NC)C1 (stereo unspecified) | 6.32%
Cc1ccc(C)c(CC(=O)NC2CCC(N3C(=O)CCC3=O)CC2)c1 (stereo unspecified) | 50.1%
OC(COCc1ccco1)CN1CCc2c(ncn2C2CC2)C1 (stereo unspecified) | -58.7%
Cc1cccc(CO[C@@H]2CC[C@H]3[C@H]2OCCN3Cc2ccsc2)n1 | 16.6%
CSC(C)(C)CNC(=O)NCc1cccc(-n2cncn2)c1 | -17.9%
COc1ccc(N(C)Cc2nc3c(cnn3C)c(=O)[nH]2)cc1OC | 35.9%
c1ccc2nc(N3CCOC(Cn4cncn4)C3)cnc2c1 (stereo unspecified) | -44.3%
CC(C)c1ccc2c(c1)C1(CC(=O)Nc3[nH]ncc31)C(=O)N2C (stereo unspecified) | 17.7%
CCO[C@@H]1CCN(C(=O)c2cnc(C)cn2)[C@@H]1Cc1cnn(C)c1 | 53.2%
O=C(CN1CCN(C(=O)c2ccccc2)CC1)Nc1ccc(Br)cn1 | 47.3%
COc1ncc(CN(CCN(C)C)Cc2ccc(C)s2)cn1 | 63.8%
CC(C)CCN1C(=O)c2ccc(C(=O)NCCc3c[nH]cn3)cc2C1=O | 65.4%
COCCC1(CO)CCCN(C(=O)c2cccnc2OC)C1 (stereo unspecified) | 43.4%
CN(CC1CCCO1)c1nc(-c2cccnc2)nc2c1CCNCC2 (stereo unspecified) | 7.43%
CC(C)c1nc(C(=O)N2C[C@@H]3CC[C@H]2CN(C2CCOCC2)C3)cs1 | 44.8%
O=C(c1ncn2c1CNS(=O)(=O)c1ccccc1-2)N1CCCCCC1 | 68.4%
O=C(NCCn1ccnc1)c1ccn(-c2ccccc2F)n1 | 7.27%

SMILES | INHIBITION
Cc1ccccc1OCCN(C)C(=O)NC(C)c1nncn1C (stereo unspecified) | 35.9%
Cc1cc(C)n(Cc2cc(C(=O)N3CCCCC3c3nccs3)n[nH]2)n1 (stereo unspecified) | 7.83%
Cc1cc(NCC2CCN(c3ccccc3)C2)n2ncnc2n1 (stereo unspecified) | 78.9%
COc1ccccc1CNC(=O)CNCCn1cc(C)cn1 | 7.27%
Cc1ncsc1C(=O)N(Cc1cccs1)C1CC1 | 6.25%
c1ccc(CN2Cc3nccn3CC(Cn3cccn3)C2)nc1 (stereo unspecified) | 56.6%
O=C(c1cccnc1N1CCOCC1)N1CCCC(n2cncn2)C1 (stereo unspecified) | 36.1%
CCc1nc(C2CCCN2CC(=O)NCCc2ccsc2)no1 (stereo unspecified) | 25.6%
Cc1ccnn1CCC(=O)N(Cc1ccsc1)CC(C)C | 41.5%
Fc1ccc(CN2CCCn3nnc(COCC4CC4)c3C2)cc1 | 46.6%
CC(C)NC(=O)N(Cc1cc(O)nc2ccccc12)C(C)C | -10.3%
Cc1cccc(C)c1Nc1noc2c1CN(C(=O)c1cn(C)cn1)CC2 | 25.4%
CN(CCOc1ccccc1)C(=O)Nc1cccn(C)c1=O | 82.4%
Cc1cnn(CC2CCCCN2Cc2nc(C)c3ccccc3n2)c1 (stereo unspecified) | 36.1%
COc1cc(N2CCN(CC3CC3)c3nc(C)ccc3C2)ncn1 | 69.3%
COc1ccc(C)cc1CN(C)CCCNS(C)(=O)=O | 23%
c1cnc(N2CCCC3(CCN(c4ncccn4)C3)C2)nc1 (stereo unspecified) | 44.8%
CN(CCC(=O)N1CCc2sccc2C1)Cc1cc(Br)cs1 | 19.2%
Cc1cccc(C(=O)N2CCCC(c3noc(C)n3)C2)n1 (stereo unspecified) | 4.71%
Cn1nc(Cn2ccnc2)c2c1CN(C(=O)c1ccoc1)C2 | 47.4%
COC(=O)c1ccc(C(=O)NCC2(O)CCOCC2)cc1 | 36.3%
O=C(c1cscn1)N1CCc2ncc(CN3CCCC3)n2CC1 | 23.1%

SMILES | INHIBITION
CCOC(=O)CNC(=O)N1CCN(c2ncccn2)CC1 | 63.5%
N#CCCN(Cc1ccccn1)Cn1cc(Cl)cn1 | 46.4%
Cc1ccc(NC(=O)c2coc(C)n2)c(C)c1 | 62.3%
CC(=O)c1cnc(N(C)Cc2cnc3ccccc3n2)nc1C | 62.7%
Cc1csc(NC(=O)NCCCN2CCC(C(N)=O)CC2)n1 | -21.1%
COCC(=O)N1CCc2nc(C(=O)Nc3cccnc3)sc2CC1 | -52.3%
CCN1CCCC(c2cc(Nc3cnccn3)nc(C)n2)C1 (stereo unspecified) | -2.11%
CCCc1nc(C(=O)NCc2cccnc2-n2cncn2)cs1 | -22.1%
Cc1ccnc(N2CCCC(c3nccn3C(C)C)C2)n1 (stereo unspecified) | 15.8%
CC(=O)N1CC[C@H]2OCC[C@@H](C(=O)Nc3cccnc3C)[C@H]2C1 | -14.2%
O=C(c1cc(=O)c(OCc2ccccc2F)co1)N1CCSCC1 | 21.5%
C[C@@H]1C(=O)NC[C@H]2CN(CCc3ccccc3)C[C@H]21 | 26.6%
CC(C)Nc1ncnc2c1CCN(Cc1nccn1C)CC2 | 24.9%
Cc1cc(C)n(CC(=O)NCc2ccccn2)n1 | 3.58%
Cc1cc(N2CCC(n3cc(CCCO)nn3)CC2)ccn1 | 41%
O=C(C1CC1)N1CC[C@H]2C(=O)N(c3ccsc3)CCO[C@H]2C1 | 33%
CCC[C@@H]1CN(Cc2ccccc2SC)C[C@H]1NC(C)=O | -7.53%
Cc1csc(NC(=O)[C@@H]2C[C@H]3[C@H](CCN3S(C)(=O)=O)O2)n1 | 61.3%

— ChEMBL document CHEMBL4513216, “Probing the Open Global Health Chemical Diversity Library for Multistage-Active Starting Points for Next-Generation Antimalarials” (ACS Infect Dis, 2020)
